Data on 40 sequences can be found in the OligoGym collection.
Further: reference of the scale not given here.

For one assay, the target named is CD27. The assay is described as follows: pooled miR-30 sensor sort-seq; sequence = guide strand. The conditions noted are these: shRNA.
With TTTGTTTGATCTATATTTCCTT, the sensor-assay potency score (higher = more potent) was found to be 0.303.

TCTATGCTGGTCACAGTCCTTC came in with a sensor-assay potency score (higher = more potent) of -0.827.

In turn, ATGCGAATAAAATCGGAGCTGC displayed a sensor-assay potency score (higher = more potent) of -0.25.

TTGATCTATATTTCCTTCGTTG returned a sensor-assay potency score (higher = more potent) of -0.282.

AAAACAAGGAACATTCCAGAGA came in with a sensor-assay potency score (higher = more potent) of -0.821.

Regarding TTGGAAGAGGATCACACTCGGT, the sensor-assay potency score (higher = more potent) is -0.746.

A further assay deals with CD300E. The description is as above. The conditions noted are these: shRNA.
With TTTTGGGTCAACACCTCCCCGG, the sensor-assay potency score (higher = more potent) was -0.887.

Sequence TTTGGGTCAACACCTCCCCGGT had a sensor-assay potency score (higher = more potent) of -1.29.

As for TTGTACATGCTCTCATACTGAC, the sensor-assay potency score (higher = more potent) is -0.406.

Turning to ACTGTCTGAATTTTGCACCAGT, the sensor-assay potency score (higher = more potent) was -0.28.

For TGAATTTTGGGTCAACACCTCC, the sensor-assay potency score (higher = more potent) was -1.03.

Sequence TTGGTCTCCACAATGCTCTCAC returned a sensor-assay potency score (higher = more potent) of 0.408.

For TCACATGACGTGTCGTACTGTC, the sensor-assay potency score (higher = more potent) was 0.205.

In the case of TGGTCTCTGATGGACACGCGGC, the sensor-assay potency score (higher = more potent) was -1.67.

TTGGGGTTGTAATTGCTGGGGA had a sensor-assay potency score (higher = more potent) of -0.0469.

For ATGACGTGTCGTACTGTCCTCG, the sensor-assay potency score (higher = more potent) was -0.632.

ATACTGACACCACACTGTCAGA gave a sensor-assay potency score (higher = more potent) of -1.71.

On to ATCATCTTCATTGAGGTTCTGC, for which the sensor-assay potency score (higher = more potent) turned out to be 0.407.

Another assay deals with CD300LG. The description is as above. The conditions noted are these: shRNA.
TTCCTGCACCAGTACTTCCGGT returned a sensor-assay potency score (higher = more potent) of -1.16.

On to TTCTTCTTCTGCATAGATGGTG, for which the sensor-assay potency score (higher = more potent) was -0.287.

In turn, TCTTCTTCTGCATAGATGGTGC returned a sensor-assay potency score (higher = more potent) of -0.808.

As for TTTTCTTCATCATTTTTCCAAA, the sensor-assay potency score (higher = more potent) was -1.26.

In turn, TCCTGCACCAGTACTTCCGGTG yielded a sensor-assay potency score (higher = more potent) of -1.28.

TAGATGGTGCCAGAGCAGCGAG showed a sensor-assay potency score (higher = more potent) of -1.7.

Regarding TCTGTGTTAGACACCTACGTGC, the sensor-assay potency score (higher = more potent) is 0.23.

TATCCCTGCAATGTGCACCTGA came in with a sensor-assay potency score (higher = more potent) of 0.23.

Turning to TCTTCTGCATAGATGGTGCCAG, the sensor-assay potency score (higher = more potent) was -0.529.

For TTCCCTGTAGGTGCACTGCAGG, the sensor-assay potency score (higher = more potent) was -0.985.

For TTGGTGTCGCAGACAGAGCAGA, the sensor-assay potency score (higher = more potent) was -1.29.

As for TTCTACTTTTCTCTCTAGCCAC, the sensor-assay potency score (higher = more potent) is -0.61.

For another assay, the target named is CD320. The description is as above. The conditions noted are these: shRNA.
TTGCACTGAGCACCGCAGCAGC came in with a sensor-assay potency score (higher = more potent) of -1.06.

With TTCCGGGAGGATCTCATTGGTT, the sensor-assay potency score (higher = more potent) was -1.44.

Sequence TCATCGCTGCCATCGCTGCAGT came in with a sensor-assay potency score (higher = more potent) of -1.32.

TCTCATTGGTTCCACAGCCGAG gave a sensor-assay potency score (higher = more potent) of -1.57.

The sequence TTGCGCAGTTTCTTGTCAGTTC showed a sensor-assay potency score (higher = more potent) of -0.101.

Consider TCCACAGCCGAGCTCGTCGCTG, for which the sensor-assay potency score (higher = more potent) is -1.78.

The sequence TCTGTTCTGACAGCAGCAGGGA displayed a sensor-assay potency score (higher = more potent) of -0.673.

In the case of TAGTCCGAGGCCGAGCAGCAGC, the sensor-assay potency score (higher = more potent) was -1.57.

In the case of TTCTGTTCTGACAGCAGCAGGG, the sensor-assay potency score (higher = more potent) is -0.457.

ATGCAGTCATCGCTCAGCGTGC had a sensor-assay potency score (higher = more potent) of -1.64.
